Where “and” joins values, the source holds several entries; their conditions need not be identical. Equal entries are not always repeated. Inconclusive results are not listed. Calls of active or inactive are those of the source. Unless noted, the rule behind the calls is not given here.
Assays:
[1] = yeast TOR pathway RPL19A-GFP modulators, primary screen, cell-based, S. cerevisiae, multiplex flow cytometry (AID 1862; in the data active = percent of DMSO control GFP below about 86%;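 note: lower values mimic rapamycin by blocking the RPL19A rise seen in DMSO cells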); settings: S. cerevisiae RPL19A-GFP strain, flow cytometry fluorescence, 3 h; at 10 µM; stronger effect = lower value
[2] = modulators of MEP2-GFP levels in yeast, primary screen, S. cerevisiae, multiplex flow cytometry (AID 1867;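 active = GFP response, as percent of the DMSO control, above the screen-wide mean plus 3 SD, about 139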;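 note: median GFP channel fluorescence of barcode-gated MEP2-GFP cells measured by flow cytometry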); settings: S. cerevisiae MEP2-GFP strain, 3 h, at 10 µM, stronger effect = higher value
[3] = modulators of CIT2-GFP expression in yeast, primary screen, S. cerevisiae, GFP fusion, multiplex flow cytometry (AID 1870;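 active = percent response above a set limit, the screen-wide mean plus 3 SD, cut at about 130% in these data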;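 note: barcoded CIT2-GFP strain pooled with four other GFP strains with rapamycin as positive control; median GFP fluorescence per well over plate mean of DMSO wells so 100% = DMSO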); settings: 3 h, at 10 µM, stronger effect = higher value
[4] = modulators of LAP4-GFP expression in yeast, primary screen, S. cerevisiae, multiplex flow cytometry (AID 1873;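 active = GFP signal, as percent of the solvent control, above the screen mean plus 3 SD, about 149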); settings: 3 h, at 10 µM, stronger effect = higher value
[5] = inhibitors of CD8+ T cell-vesicle binding, pilot screen, LFA-1/ICAM-1 modulator project, MLPCN validation set, flow cytometry (AID 2523;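 active = response below a set limit, under 55% cells CD8-positive and vesicle-bound, and CD8 cells' 90th-percentile brightness under 279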;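 for vesicle binding response: mean PE anti-B7-1 fluorescence of CD8+ cells relative to row control; 100% = QL9-loaded vesicles with DMSO vehicle in the same plate row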); settings: 2C mouse CD8+ T cells, at 7 µM, stronger effect = lower value; double positive events: measured here: CD8+/vesicle+ event percentage
[6] = target: Integrin beta-1 (Homo sapiens) + Integrin alpha-4 (Homo sapiens) (UniProt P13612+P05556); assay: inhibition of HUTS-21 binding to VLA-4, pilot screen, VLA-4 allosteric modulator project, U937 cells, HUTS-21 mAb, flow cytometry, validation set (AID 2674;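 active = inhibition above 50%, about 3 SD of the validation set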;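 note: antibody binding induced by the VLA-4 ligand LDV present at three times its Kd; 0% = LDV ligand with antibody and no compound and 100% = antibody without LDV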); settings: HUTS-21 LIBS mAb binding, at 6.7 µM, stronger effect = higher value
[7] = superoxide lowering in aged yeast cells, pilot screen, validation compound set (AID 2706;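 active = superoxide response below 65% of plate, a cut near 3 SD across the whole screen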;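 note: yeast exposed to compound for one week at 30 degrees C before staining; 100% = mean of all compound wells on the same plate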); settings: S. cerevisiae aging, superoxide DHE fluorescence; at 10 µM; stronger effect = lower value
[8] = target: Beta-adrenergic receptor kinase 1 (Homo sapiens) (UniProt P25098); assay: GRK2 binders displacing RNA aptamer, biochemical, validation, human GRK2, bead flow cytometry (AID 488806;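 active = aptamer binding inhibition above 30%, about 3 SD of noise from non-fluorescent compounds; inactive = inhibition at or below 30%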); settings: bead-bound GRK2, FAM-aptamer displacement, at 10 µM, stronger effect = higher value
[9] = target: AP-2 complex subunit beta (Homo sapiens) (UniProt P63010); assay: inhibitors of arrestin peptide binding to AP2, pilot screen, biochemical, validation set, GST-AP2 beads, flow cytometry (AID 504541;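 active = inhibition above 54%, about 3 SD of non-fluorescent compounds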;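 note: AP2 carries R879A mutation and is captured from E. coli lysate; bead-bound FITC arrestin peptide fluorescence measuring arrestin peptide binding to AP2; 0% = DMSO wells and 100% = excess unlabeled arrestin peptide control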); settings: FITC arrestin peptide, at 10 µM, stronger effect = higher value
[10] = yeast V-ATPase proton transport modulators, S. cerevisiae, pHLuorin, HTS validation (AID 504600; in the data active = response above about 15%;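 note: plate controls were DMSO for no effect and reference compound for full effect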); settings: S. cerevisiae pHLuorin cytosolic pH, at 10 µM, stronger effect = higher value
[11] = test system: anti-desmoglein-3 scFv antibody binding to human DSG3; assay: inhibitors of anti-DSG3 scFv binding to DSG3, pilot screen, biochemical, validation compound set, bead-based, flow cytometry (AID 588368;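 active = binding below the plate cutoff, the plate median minus 3 SD, with a reading above zero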;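 note: signal is the median channel fluorescence of bead-bound GFP antibody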); settings: Protein G beads, DSG3-Fc, scFv-GFP binding, at 10 µM, stronger effect = lower value
[12] = test system: Botulinum neurotoxin type F light chain protease (Clostridium botulinum); assay: Botulinum neurotoxin type F light chain protease inhibition, multiplex microsphere flow cytometry, validation set (AID 588459); settings: multiplex microsphere protease substrate cleavage assay, at 10 µM, stronger effect = higher value
[13] = target: Botulinum neurotoxin type A (Clostridium botulinum) (UniProt P0DPI0); assay: BoNT/A light chain protease inhibitors, biochemical, multiplex microsphere flow cytometry, validation set (AID 588460); settings: at 10 µM, stronger effect = higher value
[14] = inhibitors of fungal efflux pumps CDR1, CDR2, MDR1, pilot screen, validation compound set, multiplex, phenotypic (AID 588506;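 active = efflux inhibition above 0.42, the validation set average plus 4 SD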;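 note: Nile Red retained in cells so higher fluorescence means more efflux inhibition; 0 = negative control wells and 1 = enniatin B 25 µM full block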); settings: S. cerevisiae pump-expressing triplex, Nile Red efflux flow cytometry; at 10 µM; stronger effect = higher value
[15] = target: ATP-binding cassette sub-family B member 6 (Homo sapiens) (UniProt Q9NP58); assay: ABCB6 transporter inhibitors, pilot screen, K562-ABCB6 cells, flow cytometry, validation set (AID 588550;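 active = inhibition above the screen-wide mean plus 3 SD, about 51%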;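 note: 0% = DMSO wells and 100% = benzethonium chloride 70 µM positive control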); settings: K562-ABCB6 porphyrin accumulation, 1 h, at 10 µM, stronger effect = higher value
[16] = promoters of myeloid differentiation in arrested cells, primary screen, cell-based, GFP/MAC1 double positive, flow cytometry, validation set (AID 588685;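 active = differentiation response of at least 50%, scaled between solvent and reference control, from cells with both markers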;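 note: compound exposure lasts four days before antibody staining and flow analysis; 0% = DMSO wells and 100% = 5 µM fulvestrant positive control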); settings: ER-HoxA9 marrow cells, stronger effect = higher value
[17] = target: Lethal factor (Bacillus anthracis) (UniProt P15917); assay: Lethal factor protease inhibitors, Bacillus anthracis, multiplex microsphere cleavage assay, validation set (AID 588461); settings: flow cytometry, at 10 µM, stronger effect = higher value
Chain of Lethal factor (Bacillus anthracis) (P15917 whole entry, looked up): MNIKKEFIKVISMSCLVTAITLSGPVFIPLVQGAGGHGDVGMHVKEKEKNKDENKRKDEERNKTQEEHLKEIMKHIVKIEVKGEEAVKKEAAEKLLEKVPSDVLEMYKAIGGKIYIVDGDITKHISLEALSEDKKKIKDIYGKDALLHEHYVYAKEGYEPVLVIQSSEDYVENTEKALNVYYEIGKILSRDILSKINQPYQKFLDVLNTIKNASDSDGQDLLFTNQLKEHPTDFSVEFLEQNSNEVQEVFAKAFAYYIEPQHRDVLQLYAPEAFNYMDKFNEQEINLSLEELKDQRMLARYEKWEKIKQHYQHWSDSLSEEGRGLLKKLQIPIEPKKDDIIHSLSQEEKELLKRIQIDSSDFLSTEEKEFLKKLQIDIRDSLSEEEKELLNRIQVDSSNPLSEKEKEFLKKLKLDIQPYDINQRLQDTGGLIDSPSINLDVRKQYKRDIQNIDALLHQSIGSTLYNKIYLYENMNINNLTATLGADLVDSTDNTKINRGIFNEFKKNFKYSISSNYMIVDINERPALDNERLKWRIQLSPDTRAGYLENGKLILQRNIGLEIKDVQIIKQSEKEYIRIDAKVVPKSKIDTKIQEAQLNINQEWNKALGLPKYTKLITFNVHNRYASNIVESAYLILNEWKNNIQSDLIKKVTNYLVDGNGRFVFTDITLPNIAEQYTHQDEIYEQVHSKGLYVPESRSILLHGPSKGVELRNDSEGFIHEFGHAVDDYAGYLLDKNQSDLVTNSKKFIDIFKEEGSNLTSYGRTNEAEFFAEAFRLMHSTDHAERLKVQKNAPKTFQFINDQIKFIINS

Chain of Integrin beta-1 (Homo sapiens) + Integrin alpha-4 (Homo sapiens) (P05556 whole entry, looked up): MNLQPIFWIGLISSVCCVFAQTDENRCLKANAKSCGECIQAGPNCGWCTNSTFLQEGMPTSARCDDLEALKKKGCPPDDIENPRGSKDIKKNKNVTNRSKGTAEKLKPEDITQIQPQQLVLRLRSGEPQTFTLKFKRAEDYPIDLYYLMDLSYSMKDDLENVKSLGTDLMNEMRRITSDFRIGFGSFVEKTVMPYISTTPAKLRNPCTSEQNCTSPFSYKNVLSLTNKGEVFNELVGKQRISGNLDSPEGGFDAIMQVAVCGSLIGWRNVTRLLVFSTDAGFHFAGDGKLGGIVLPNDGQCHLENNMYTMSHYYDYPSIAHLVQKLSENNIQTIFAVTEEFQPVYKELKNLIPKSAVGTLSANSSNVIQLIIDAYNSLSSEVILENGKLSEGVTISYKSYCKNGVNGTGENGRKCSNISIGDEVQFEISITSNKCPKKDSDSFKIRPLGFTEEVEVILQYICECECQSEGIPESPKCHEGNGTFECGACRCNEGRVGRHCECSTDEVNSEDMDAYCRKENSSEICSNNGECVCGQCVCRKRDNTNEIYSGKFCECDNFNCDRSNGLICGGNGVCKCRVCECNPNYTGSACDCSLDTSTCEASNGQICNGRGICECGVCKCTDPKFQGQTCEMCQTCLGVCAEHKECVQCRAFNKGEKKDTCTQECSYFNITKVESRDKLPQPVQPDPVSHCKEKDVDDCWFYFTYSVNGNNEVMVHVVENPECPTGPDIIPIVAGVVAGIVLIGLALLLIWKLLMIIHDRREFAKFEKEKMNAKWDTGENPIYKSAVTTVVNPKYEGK
Chain of Integrin beta-1 (Homo sapiens) + Integrin alpha-4 (Homo sapiens) (P13612 whole entry, looked up): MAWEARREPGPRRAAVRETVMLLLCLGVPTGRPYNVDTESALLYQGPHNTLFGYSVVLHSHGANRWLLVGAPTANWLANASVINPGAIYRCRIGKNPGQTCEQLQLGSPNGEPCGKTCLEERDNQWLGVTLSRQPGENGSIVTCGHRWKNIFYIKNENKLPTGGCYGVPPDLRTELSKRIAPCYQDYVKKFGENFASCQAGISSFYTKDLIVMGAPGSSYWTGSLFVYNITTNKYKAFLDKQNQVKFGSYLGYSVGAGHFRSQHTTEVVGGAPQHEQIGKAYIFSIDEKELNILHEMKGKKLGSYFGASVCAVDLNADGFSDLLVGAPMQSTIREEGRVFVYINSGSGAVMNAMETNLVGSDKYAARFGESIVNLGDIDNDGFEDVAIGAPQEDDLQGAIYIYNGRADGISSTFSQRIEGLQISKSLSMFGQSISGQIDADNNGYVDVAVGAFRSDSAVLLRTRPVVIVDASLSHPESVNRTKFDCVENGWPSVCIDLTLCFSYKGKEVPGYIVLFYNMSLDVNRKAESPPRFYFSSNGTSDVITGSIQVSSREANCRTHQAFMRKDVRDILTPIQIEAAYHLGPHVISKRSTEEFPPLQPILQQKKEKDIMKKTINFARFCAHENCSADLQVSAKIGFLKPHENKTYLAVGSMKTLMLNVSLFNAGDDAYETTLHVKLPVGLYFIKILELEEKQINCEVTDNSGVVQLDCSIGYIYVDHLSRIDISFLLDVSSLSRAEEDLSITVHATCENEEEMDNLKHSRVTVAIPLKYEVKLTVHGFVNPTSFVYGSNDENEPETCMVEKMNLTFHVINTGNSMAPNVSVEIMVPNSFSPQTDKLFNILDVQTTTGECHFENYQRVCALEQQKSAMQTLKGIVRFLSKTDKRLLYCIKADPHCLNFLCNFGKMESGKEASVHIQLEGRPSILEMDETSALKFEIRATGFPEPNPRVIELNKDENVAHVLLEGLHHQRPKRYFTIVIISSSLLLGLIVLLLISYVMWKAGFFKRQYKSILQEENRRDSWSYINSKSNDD
Chain of Botulinum neurotoxin type A (Clostridium botulinum) (P0DPI0 whole entry, looked up): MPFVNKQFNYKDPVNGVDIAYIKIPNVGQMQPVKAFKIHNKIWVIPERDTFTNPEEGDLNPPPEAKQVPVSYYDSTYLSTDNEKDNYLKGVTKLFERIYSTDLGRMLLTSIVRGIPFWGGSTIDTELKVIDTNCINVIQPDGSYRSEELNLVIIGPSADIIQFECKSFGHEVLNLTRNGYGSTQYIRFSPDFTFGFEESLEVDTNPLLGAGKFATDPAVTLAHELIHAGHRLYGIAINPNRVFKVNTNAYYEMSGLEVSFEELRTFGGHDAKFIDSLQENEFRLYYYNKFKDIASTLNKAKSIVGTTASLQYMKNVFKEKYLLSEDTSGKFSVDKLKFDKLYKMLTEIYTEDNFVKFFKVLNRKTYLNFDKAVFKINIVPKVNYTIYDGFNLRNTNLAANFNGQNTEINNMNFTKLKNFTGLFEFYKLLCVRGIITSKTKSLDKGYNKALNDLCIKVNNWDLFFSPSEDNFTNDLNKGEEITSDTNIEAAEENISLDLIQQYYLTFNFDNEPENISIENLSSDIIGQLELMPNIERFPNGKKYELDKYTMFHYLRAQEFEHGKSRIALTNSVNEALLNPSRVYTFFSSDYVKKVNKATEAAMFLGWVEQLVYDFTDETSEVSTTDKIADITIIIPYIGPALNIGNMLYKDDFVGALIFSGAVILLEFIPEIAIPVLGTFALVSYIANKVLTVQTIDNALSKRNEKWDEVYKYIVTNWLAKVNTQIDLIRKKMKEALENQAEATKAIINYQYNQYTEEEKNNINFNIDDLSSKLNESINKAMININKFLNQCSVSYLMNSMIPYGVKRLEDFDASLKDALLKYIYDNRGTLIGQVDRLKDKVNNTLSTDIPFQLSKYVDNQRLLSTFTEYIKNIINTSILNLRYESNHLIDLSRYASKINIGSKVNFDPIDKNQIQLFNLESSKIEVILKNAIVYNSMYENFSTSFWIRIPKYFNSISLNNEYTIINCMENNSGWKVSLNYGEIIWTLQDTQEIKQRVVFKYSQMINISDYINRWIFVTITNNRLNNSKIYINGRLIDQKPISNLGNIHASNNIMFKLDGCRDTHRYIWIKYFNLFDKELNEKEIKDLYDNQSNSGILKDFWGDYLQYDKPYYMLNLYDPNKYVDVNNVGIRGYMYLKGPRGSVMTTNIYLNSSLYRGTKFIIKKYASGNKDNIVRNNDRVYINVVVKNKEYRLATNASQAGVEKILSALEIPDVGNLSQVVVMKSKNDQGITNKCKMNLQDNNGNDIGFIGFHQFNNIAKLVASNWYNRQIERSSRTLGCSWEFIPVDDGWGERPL
Chain of ATP-binding cassette sub-family B member 6 (Homo sapiens) (Q9NP58 whole entry, looked up): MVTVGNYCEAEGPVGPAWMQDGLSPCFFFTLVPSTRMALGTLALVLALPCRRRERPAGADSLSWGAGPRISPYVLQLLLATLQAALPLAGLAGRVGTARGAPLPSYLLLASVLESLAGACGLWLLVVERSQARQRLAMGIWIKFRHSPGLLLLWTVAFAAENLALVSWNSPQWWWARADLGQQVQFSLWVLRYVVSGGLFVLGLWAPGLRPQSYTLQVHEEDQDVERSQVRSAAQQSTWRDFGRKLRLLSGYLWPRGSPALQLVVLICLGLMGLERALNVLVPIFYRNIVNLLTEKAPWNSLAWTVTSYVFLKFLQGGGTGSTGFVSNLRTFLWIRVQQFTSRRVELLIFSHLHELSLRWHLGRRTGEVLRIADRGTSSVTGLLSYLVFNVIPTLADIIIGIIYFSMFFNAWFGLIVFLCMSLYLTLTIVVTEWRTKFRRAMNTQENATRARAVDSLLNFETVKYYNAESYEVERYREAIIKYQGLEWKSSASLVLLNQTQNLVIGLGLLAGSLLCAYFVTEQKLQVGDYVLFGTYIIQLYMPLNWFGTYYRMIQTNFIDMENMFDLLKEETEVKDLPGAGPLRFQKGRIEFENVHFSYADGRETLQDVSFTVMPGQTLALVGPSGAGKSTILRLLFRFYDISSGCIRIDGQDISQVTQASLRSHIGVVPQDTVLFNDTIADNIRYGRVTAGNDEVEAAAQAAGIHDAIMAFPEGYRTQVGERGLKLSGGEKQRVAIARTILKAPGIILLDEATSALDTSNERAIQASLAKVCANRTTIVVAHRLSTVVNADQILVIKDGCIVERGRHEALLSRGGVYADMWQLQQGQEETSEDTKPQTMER

## Cc1cc(Cl)ccc1OC(C)C(=O)O (stereo unspecified)
[1]
  percent of DMSO control GFP: 97.9% (inactive)
[2]
  GFP response vs DMSO: 108% (inactive)
[3]
  percent response of DMSO control: 111% (inactive)
[4]
  GFP response vs DMSO: 74.8% (inactive)
[5]
  double positive events: 58.2%
  vesicle binding response: 208% (inactive)
[6]
  inhibition: -6.15% (inactive)
[7]
  superoxide response (% of plate): 135% (inactive)
[8]
  aptamer binding inhibition: -5% (inactive)
[9]
  inhibition: 0.4% (inactive)
[10]
  response: 3.15% (inactive)
[11]
  binding (% of control): 105% (inactive)
[12]
  inhibition: 3.9% (inactive)
[13]
  inhibition: 0.5% (inactive)
[14]
  efflux inhibition (fraction of control): 0.37 (inactive)
[15]
  inhibition: 9% (inactive)
[16]
  differentiation response: 7.37% (inactive)

## C[C@H]1CCC[C@H](O)CCCCCc2cc(O)cc(O)c2C(=O)O1
[1]
  percent of DMSO control GFP: 104% (inactive)
[2]
  GFP response vs DMSO: 94.8% (inactive)
[3]
  percent response of DMSO control: 106% (inactive)
[4]
  GFP response vs DMSO: 87.3% (inactive)
[5]
  double positive events: 52.7%
  vesicle binding response: 191% (inactive)
[6]
  inhibition: -7.7% (inactive)
[7]
  superoxide response (% of plate): 106% (inactive)
[8]
  aptamer binding inhibition: -4% (inactive)
[9]
  inhibition: -16.7% (inactive)
[10]
  response: 3% (inactive)
[11]
  binding (% of control): 106% (inactive)
[12]
  inhibition: 0.3% (inactive)
[13]
  inhibition: -0.8% (inactive)
[17]
  inhibition: -4.3% (inactive)
[14]
  efflux inhibition (fraction of control): -0.28 (inactive)
[15]
  inhibition: 9% (inactive)
[16]
  differentiation response: -34.1% (inactive)

## CN1C(=O)CN=C(c2ccc(Cl)cc2)c2cc(Cl)ccc21
[1]
  percent of DMSO control GFP: 99% (inactive)
[2]
  GFP response vs DMSO: 100% (inactive)
[3]
  percent response of DMSO control: 95.4% (inactive)
[4]
  GFP response vs DMSO: 103% (inactive)
[5]
  double positive events: 62.8%
  vesicle binding response: 174% (inactive)
[6]
  inhibition: 9.92% (inactive)
[8]
  aptamer binding inhibition: -1% (inactive)
[9]
  inhibition: -0.45% (inactive)
[10]
  response: 4.65% (inactive)
[11]
  binding (% of control): 96.8% (inactive)
[12]
  inhibition: 3.6% (inactive)
[13]
  inhibition: 0.8% (inactive)
[17]
  inhibition: -3.5% (inactive)
[14]
  efflux inhibition (fraction of control): 0.27 (inactive)
[15]
  inhibition: 7% (inactive)
[16]
  differentiation response: 1.22% (inactive)

## Cc1ccc2c(c1)C1CN(C)CCC1N2C(=O)Nc1cccc(Cl)c1 (stereo unspecified)
[1]
  percent of DMSO control GFP: 99.5% (inactive)
[2]
  GFP response vs DMSO: 102% (inactive)
[3]
  percent response of DMSO control: 109% (inactive)
[4]
  GFP response vs DMSO: 95.4% (inactive)
[5]
  double positive events: 56.9%
  vesicle binding response: 242% (inactive)
[6]
  inhibition: 30.5% (inactive)
[7]
  superoxide response (% of plate): 93.4% (inactive)
[8]
  aptamer binding inhibition: -3% (inactive)
[9]
  inhibition: 27.7% (inactive)
[10]
  response: -6.89% (inactive)
[11]
  binding (% of control): 102% (inactive)
[12]
  inhibition: -0.9% (inactive)
[13]
  inhibition: -0.1% (inactive)
[17]
  inhibition: 0% (inactive)
[14]
  efflux inhibition (fraction of control): -0.09 (inactive)
[15]
  inhibition: 4% (inactive)
[16]
  differentiation response: -18% (inactive)

## CC(C)(C)NCC(O)c1cc(Cl)c(N)c(Cl)c1 (stereo unspecified)
[1]
  percent of DMSO control GFP: 104% (inactive)
[2]
  GFP response vs DMSO: 102% (inactive)
[3]
  percent response of DMSO control: 97.6% (inactive)
[4]
  GFP response vs DMSO: 99.1% (inactive)
[5]
  double positive events: 60.7%
  vesicle binding response: 138% (inactive)
[6]
  inhibition: -21.2% (inactive)
[7]
  superoxide response (% of plate): 94.5% (inactive)
[8]
  aptamer binding inhibition: -1% (inactive)
[9]
  inhibition: -12.6% (inactive)
[10]
  response: 1.54% (inactive)
[11]
  binding (% of control): 112% (inactive)
[12]
  inhibition: 2.9% (inactive)
[13]
  inhibition: 2.2% (inactive)
[17]
  inhibition: 6.8% (inactive)
[14]
  efflux inhibition (fraction of control): -0.28 (inactive)
[15]
  inhibition: 2% (inactive)
[16]
  differentiation response: 17.4% (inactive)

## C[N+]1(C)[C@@H]2CC(OC(=O)[C@H](CO)c3ccccc3)C[C@H]1[C@@H]1O[C@@H]12 (stereo partly specified)
[1]
  percent of DMSO control GFP: 97.8% (inactive) and 102% (inactive)
[2]
  GFP response vs DMSO: 104% (inactive) and 114% (inactive)
[3]
  percent response of DMSO control: 99.7% (inactive) and 92% (inactive)
[4]
  GFP response vs DMSO: 94.8% (inactive) and 112% (inactive)
[5]
  double positive events: 62.3% and 61.3%
  vesicle binding response: 109% (inactive) and 5740% (inactive)
[6]
  inhibition: 12.3% (inactive) and -9.98% (inactive)
[7]
  superoxide response (% of plate): 103% (inactive) and 114% (inactive)
[8]
  aptamer binding inhibition: -1% (inactive) and 1% (inactive)
[9]
  inhibition: 5.6% (inactive) and -2.35% (inactive)
[10]
  response: 3.4% (inactive) and -1.88% (inactive)
[11]
  binding (% of control): 99.6% (inactive) and 101% (inactive)
[12]
  inhibition: -3.5% (inactive) and 1.5% (inactive)
[13]
  inhibition: -1.8% (inactive) and 0.7% (inactive)
[17]
  inhibition: -5.6% (inactive) and 13.1% (inactive)
[15]
  inhibition: -8% (inactive) and 5% (inactive)
[16]
  differentiation response: -6.03% (inactive) and -15.2% (inactive)

## CC(C)[C@H]1C(=O)N2CCC[C@H]2[C@]2(O)O[C@](NC(=O)[C@@H]3C=C4c5cccc6[nH]cc(c56)C[C@H]4N(C)C3)(C(C)C)C(=O)N12
[1]
  percent of DMSO control GFP: 99% (inactive)
[2]
  GFP response vs DMSO: 108% (inactive)
[3]
  percent response of DMSO control: 102% (inactive)
[4]
  GFP response vs DMSO: 123% (inactive)
[5]
  double positive events: 59.8%
  vesicle binding response: 192% (inactive)
[7]
  superoxide response (% of plate): 38.3% (active)
[8]
  aptamer binding inhibition: 8% (inactive)
[9]
  inhibition: 3.83% (inactive)
[10]
  response: -7.73% (inactive)
[11]
  binding (% of control): 105% (inactive)
[12]
  inhibition: -15.7% (inactive)
[13]
  inhibition: -5% (inactive)
[17]
  inhibition: -64.2% (inactive)
[14]
  efflux inhibition (fraction of control): 0.25 (inactive)
[15]
  inhibition: -96% (inactive)
[16]
  differentiation response: -2.03% (inactive)

## COc1ccc(OC)c(C(O)C(C)N)c1 (stereo unspecified)
[1]
  percent of DMSO control GFP: 103% (inactive)
[2]
  GFP response vs DMSO: 94.1% (inactive)
[3]
  percent response of DMSO control: 95.4% (inactive)
[4]
  GFP response vs DMSO: 87.4% (inactive)
[5]
  double positive events: 59.9%
  vesicle binding response: 41.1% (inactive)
[6]
  inhibition: 7.85% (inactive)
[8]
  aptamer binding inhibition: 0% (inactive)
[9]
  inhibition: -0.56% (inactive)
[10]
  response: 1.5% (inactive)
[11]
  binding (% of control): 105% (inactive)
[12]
  inhibition: 2.2% (inactive)
[13]
  inhibition: 1.1% (inactive)
[17]
  inhibition: 3.1% (inactive)
[14]
  efflux inhibition (fraction of control): 0.61 (active)
[15]
  inhibition: 10% (inactive)
[16]
  differentiation response: 24.7% (inactive)

## CCN(CC)C(=O)N[C@H]1C[C@@H]2c3cccc4[nH]cc(c34)C[C@H]2N(C)C1
[1]
  percent of DMSO control GFP: 101% (inactive)
[2]
  GFP response vs DMSO: 107% (inactive)
[3]
  percent response of DMSO control: 101% (inactive)
[4]
  GFP response vs DMSO: 94% (inactive)
[5]
  double positive events: 62.5%
  vesicle binding response: 197% (inactive)
[6]
  inhibition: -11.9% (inactive)
[8]
  aptamer binding inhibition: -2% (inactive)
[9]
  inhibition: 28.7% (inactive)
[10]
  response: -1.97% (inactive)
[11]
  binding (% of control): 101% (inactive)
[12]
  inhibition: -2.6% (inactive)
[13]
  inhibition: -1.3% (inactive)
[17]
  inhibition: -36% (inactive)
[14]
  efflux inhibition (fraction of control): 0.36 (inactive)
[15]
  inhibition: -252% (inactive)
[16]
  differentiation response: 21.8% (inactive)

Source: PubChem BioAssay
